Measurements from PubChem BioAssay.
Calls of active or inactive are those of the source. No rule for the calls is given here.

target: Pantothenate synthetase (Mycobacterium tuberculosis (strain ATCC 25618 / H37Rv)) (UniProt P9WIL5); assay: Recombinant Mtb pantothenate synthetase (PanC) inhibitors, coupled enzyme, confirmatory (AID 375); settings: coupled enzyme assay; at 10 µM, active compounds read high;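 also: 0% = full reaction with vehicle and 100% = no enzyme background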
Sequence (P9WIL5 whole entry, looked up): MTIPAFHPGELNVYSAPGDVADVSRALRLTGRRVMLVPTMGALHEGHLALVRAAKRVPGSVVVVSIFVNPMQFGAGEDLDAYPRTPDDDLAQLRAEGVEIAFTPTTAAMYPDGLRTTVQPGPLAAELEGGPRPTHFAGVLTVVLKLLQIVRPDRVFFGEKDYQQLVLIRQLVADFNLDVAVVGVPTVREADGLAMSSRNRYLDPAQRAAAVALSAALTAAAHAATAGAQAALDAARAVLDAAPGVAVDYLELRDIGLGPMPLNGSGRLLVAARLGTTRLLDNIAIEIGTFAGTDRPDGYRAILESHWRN

**Q.** COc1ccc(C)cc1S(=O)(=O)N(C)CC(=O)Nc1ccc2c(c1)OCO2 was tested. Which inhibition did it give?
**A.** 0% (inactive)

**Q.** Cc1ccc(C)c(C(=O)CC2(O)C(=O)N(C)c3ccccc32)c1 (configuration not stated) was tested. Which inhibition did it give?
**A.** 0% (inactive)

**Q.** With CCOc1ccc(NC(=O)CSc2nnc(COc3c(C)cccc3C)o2)cc1 as the compound, how does the inhibition read?
**A.** 1% (inactive)

**Q.** With COc1ccc(CCNC(=O)c2ccc(N3CCCC3=O)cc2)cc1OC as the compound, how does the inhibition read?
**A.** 0% (inactive)

**Q.** For COc1ccc(CNCC(=O)Nc2cc(C)nn2-c2nc(C)cc(C)n2)cc1OC, which inhibition is on record?
**A.** 0% (inactive)

**Q.** With COc1ccc(C(NC(=O)C(C)(C)C)NC(=O)C(C)(C)C)cc1 as the compound, how does the inhibition read?
**A.** 0% (inactive)

**Q.** CCOc1ccccc1CN1C(=O)c2ccccc2C1C(=O)NCC1CCCO1 (configuration not stated) was tested. Which inhibition did it give?
**A.** 11% (inactive)

**Q.** How did the inhibition turn out when O=C(Oc1ccc2c(c1)CCC2)N1CCOCC1 was run?
**A.** 0% (inactive)

**Q.** For Cn1c(=O)n(Cc2ccc(F)cc2)c(=O)c2c1nc1n2CCCN1Cc1ccccc1, which inhibition is on record?
**A.** 0% (inactive)

**Q.** With CCOc1ccccc1C(=O)N1CCN(c2cccc(Cl)c2)CC1 as the compound, how does the inhibition read?
**A.** 0% (inactive)

**Q.** CCN(CC)C(=O)C1=C(C)NC(=O)NC1c1c(F)cccc1Cl (configuration not stated) was tested. Which inhibition did it give?
**A.** 0% (inactive)

**Q.** How did the inhibition turn out when COc1ccc(/C=C/C(=O)Nc2ccccc2C(=O)O)cc1OC was run?
**A.** 0% (inactive)

**Q.** With CCOC(=O)c1[nH]nc(N)c1NC(=O)c1ccc(Cl)cc1Cl as the compound, how does the inhibition read?
**A.** 0% (inactive)

**Q.** COCCN(Cc1cc2cccc(C)c2[nH]c1=O)C(=O)c1ccccc1 was tested. Which inhibition did it give?
**A.** 0% (inactive)

**Q.** CC(C)CCNc1cc(=O)n(C)c(=O)n1C was tested. Which inhibition did it give?
**A.** 0% (inactive)

**Q.** Cn1c(SCC(=O)Nc2cccc3ccccc23)nc(O)cc1=O was tested. Which inhibition did it give?
**A.** 0% (inactive)

**Q.** With O=C1NC(=O)C(CC(=O)N(c2ccccc2)C2(C(=O)NC3CCCC3)CCCCC2)N1 (configuration not stated) as the compound, how does the inhibition read?
**A.** 2% (inactive)
